Screening data (PubChem)
In the library only some 8.7% were active in any assay of this set; here they are far more common.
VACV Venus inh – qHTS for Stage-Specific Inhibitors of Vaccinia Orthopoxvirus: Venus Reporter Primary qHTS | AID 720580, 2013 | Vaccinia virus Venus reporter expression, fluorescence | 330,000 compounds, 0.46% hits | Potency, µM (doses to about 36.5 µM), inactives show top-dose activity change, negative = inhibition, usual class: inhibitors; calls by dose curve; tested in A549 cells; also: nearly all actives have a fitted effect of over 30% in size
AMA1-RON2 inh – qHTS for Inhibitors of AMA1-RON; Towards Development of Antimalarial Drug Lead: Primary Screen | AID 720542, 2013 | AlphaScreen AMA1-biotinylated RON2 peptide binding | 360,000 compounds, 0.2% hits | Potency, µM (titrated, usually from 58.2 µM), for inactives: at the highest dose activity change, negative = inhibition, actives largely listed as inhibitors | Plasmodium falciparum AMA1 (3D7) - RON2 peptide interaction;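 also: 0% = vehicle wells and -100% = peptide control; nearly all actives have a fitted effect of over 45% in size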
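AMA1 (3D7) with his tag at 25 nM final met compounds first, then biotinylated RON2 peptide at 25 nM; detection used donor plus acceptor beads, 10 µg/mL apiece, read by AlphaScreen after 30 min at room temperature.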
Pf growth 48h – Primary qHTS for delayed death inhibitors of the malarial parasite plastid, 48 hour incubation. P. falciparum luciferase growth in erythrocytes, 48 h. Potency, µM (highest dose often 28.7 µM), inactives show at the top dose activity change, negative = inhibition, actives largely listed as inhibitors. 310,000 compounds, 5.9% hits. AID 504832, 2011
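Compounds are pin-transferred into medium, infected erythrocytes (2% hematocrit, 0.1% parasitemia final) are added, and plates sit one parasite generation at 37 C in 5% CO2. Detection reagent is then added and luminescence measured.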
Pf growth 96h – Primary qHTS for delayed death inhibitors of the malarial parasite plastid, 96 hour incubation; P. falciparum luciferase reporter growth, 96 h; Potency, µM (titrated, usually from 28.7 µM), without a hit: at the highest dose activity change, negative = inhibition, actives largely listed as inhibitors; 320,000 compounds, 6.9% hits
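Delayed-death screen, second-generation endpoint: infected erythrocytes, 2% hematocrit, 0.05% parasitemia final; 96 hours at 37 C, 5% CO2; luciferase detection reagent; luminescence decrease equals reduced growth.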
VACV mCherry inh – qHTS for Stage-Specific Inhibitors of Vaccinia Orthopoxvirus: mCherry Reporter Primary qHTS | Vaccinia virus mCherry reporter infection, fluorescence | Potency, µM (highest dose often 36.5 µM), without a hit: at the highest dose activity change, negative = inhibition, actives largely listed as inhibitors | 310,000 compounds, 0.63% hits; calls by dose curve; tested in A549 cells; also: nearly all actives have a fitted effect of over 35% in size
Active calls of the source: *; i = inactive; ? = inconclusive; nt = no result given; ! = repeats disagree; [ ] = remark or other dose. Unless noted, calls follow the shape of the dose curve; as a rule, active = well fitted curve in the direction sought with a large enough effect; inconclusive = small, poorly fitted or top-dose-only effect, or another doubt; inactive = no such curve, though single readings can be large; an effect the other way counts as inactive or inconclusive. Unless noted, % is scaled to controls: 0 for no effect and ±100 for the full control effect; potency is read from the fitted curve at half-maximal effect.

SMILES | VACV Venus inh | AMA1-RON2 inh | Pf growth 48h | Pf growth 96h | VACV mCherry inh
COc1ccc(CN2CCOc3ccc(CN4CCC(Oc5cccnc5)CC4)cc3C2)cc1C | -10% | nt | nt | nt | -26%
O=C(CN1Cc2ccccc2OC(c2ccccc2F)C1)NC(c1ccccn1)C(F)(F)F (stereo not drawn) | -3% | nt | nt | nt | -12%
COC(=O)[C@@]1(Cc2ccc(F)cc2)[C@H]2c3cc(C(=O)N(C)C)n(CCc4ccc(OC)c(Br)c4)c3C[C@H]2CN1C(=O)c1ccccc1 | ? | 1% | ? | 5.9µM* | -16%
O=c1cc(-c2ccccc2)n2c(SCc3cccc([N+](=O)[O-])c3)nnc2[nH]1 | -3% | nt | nt | nt | i
Cc1nc2ccccc2nc1CN1CCOc2ccc(CN3CCc4sccc4C3)cc2C1 | 2% | nt | nt | nt | -1%
CSCCC(NC(=O)c1cccc([N+](=O)[O-])c1)c1nc2ccccc2[nH]1 (stereo not drawn) | 8% | 9% | ? | ? | -27%
CCN1C(=O)/C(=C/c2ccc(N3CCCC3)cc2)NC1=S | 36% | ? | 18% | 8.3µM* | -14%
CC(=O)NC(c1ccco1)c1cc(Cl)c2ccc(N3CCCCC3)nc2c1O (stereo not drawn) | nt | nt | -26% | -23% | nt
COC(=O)c1c[nH]c(=O)c2ccccc12 | -1% | -6% | 35% | ? | i
C=C(C)COc1ccc(-c2ncncc2-c2ccc(Br)cc2)c(O)c1 | -20% | 62% | 1.9µM* | 2.3µM* | -13%
Cc1c(Nc2c3c(c(C#N)c4nc5ccccc5n24)CCC3)c(=O)n(-c2ccccc2)n1C | nt | nt | -2% | 13% | nt
COc1cc(/C=C/C(=O)Nc2ccc(N3CCCCC3)c(S(=O)(=O)Nc3ccccc3Cl)c2)cc(OC)c1OC | -5% | 12% | 13µM* | 4.1µM* | -8%
COc1ccc(-c2noc(N3CCCC(C(=O)Nc4ccccc4F)C3)n2)cc1 (stereo not drawn) | -16% | 11% | 5% | 10µM* | i
NCc1nc2cccnc2n1Cc1ccccc1Cl | -2% | nt | nt | nt | -2%
Cc1cccc(CSCc2ccc(C(=O)NC(C)C)o2)c1 | nt | -6% | 2%[0.00184 µM] | 3.7µM* | nt
CCC(=O)N1CCc2cc(Br)cc(S(=O)(=O)CCC(=O)NCc3ccc(C)cc3)c21 | -12% | nt | nt | nt | -10%
COc1cc(=O)n2c(c1C(=O)N(C)Cc1nccs1)CCN(Cc1c(F)ccc(F)c1F)CC2 | -2% | nt | nt | nt | -8%
NC1=NC[C@H](Cc2ccc(O)cc2)N1CCC12CC3CC(CC(C3)C1)C2 | -16% | -7% | 2.9µM* | 1.9µM* | -21%
O=C(O)c1ccc(N2C(=O)CSC2=S)cc1 | 88% | 4% | nt | nt | -2%
CCOC(=O)N1CCC(NS(=O)(=O)c2cc(Br)cc3c2N(C(=O)CC)CC3)CC1 | -9% | -6% | 8.3µM* | -2% | -16%
O=C(COc1coc(CN2CCc3ccccc3C2)cc1=O)Nc1cccc(F)c1 | -7% | 7% | 6% | 4.7µM* | -16%
CCOc1ccc(S(=O)(=O)N2CCCCC2)cc1NC(=O)C1CSC2(C)CCC(=O)N12 (stereo not drawn) | -5% | -22% | 1µM* | ? | -22%
O=S(=O)(c1ccc2nc(N3CCN(c4ccc(F)cc4)CC3)ccc2c1)N1CCCCC1 | nt | ? | 3% | 13µM* | nt
O=C(CCl)N1c2ccccc2CCc2ccccc21 | nt | nt | 10µM* | ? | nt
Cc1cc(C)c2sc(NC(=O)c3ccc([N+](=O)[O-])o3)nc2c1 | 11µM* | -2% | ? | ? | ?
SMILES | VACV Venus inh | AMA1-RON2 inh | Pf growth 48h | Pf growth 96h | VACV mCherry inh
CN(C)c1ccc(/C=C/c2ccnc3cc(Cl)cc(Cl)c23)cc1 | 95% | nt | nt | nt | -11%
CSc1cccc(NC(=S)NCCCN2CCN(c3ccc(F)cc3)CC2)c1 | 8% | -6% | ? | 8.3µM* | i
O=C(Cn1ncc2c3ccccc3n(Cc3cccc(Cl)c3)c2c1=O)NCCCN1CCCCC1 | 3% | nt | nt | nt | -7%
CCOc1ccc(S(=O)(=O)N2CCN(C(=O)c3oc4ccc(OC)cc4c3C)CC2)cc1 | -11% | 0% | 10µM* | ? | -21%
Cc1ccc(NC(=O)c2cnn(-c3ccccc3)c2NC(=O)c2ccco2)cc1C | -9% | -3% | 63% | 12µM* | nt
Clc1cccc(N/N=C(\Cc2nc3ccccc3[nH]2)c2ccccc2)c1 | -27% | 44% | 12µM* | 4.1µM* | -17%
CCOc1ccc(-c2csc(NC(=O)c3ccco3)n2)cc1 | nt | -16% | 20% | 10µM* | nt
Oc1ccc(Cl)cc1CNCc1ccc(Cl)cc1 | -21% | 37% | 3.7µM* | 5.9µM* | -24%
O=C(NCCC(=O)N(Cc1ccco1)Cc1cccs1)c1ccccc1Cl | nt | -7% | ? | ? | nt
CC1(C)CC(=O)C2=C(C1)NC(Nc1nc3ccccc3o1)=NC21CCCCC1 | nt | -5% | ? | 9.3µM* | nt
CC(C)NS(=O)(=O)c1ccc(NC(=S)NC(=O)c2cccc([N+](=O)[O-])c2)cc1 | -17% | 41% | 19% | 13µM* | i
CCc1ccc(NC(=O)Cn2c(=O)n(CCCC(=O)NCCc3ccc(OC)c(OC)c3)c(=O)c3ccccc32)cc1 | -6% | nt | nt | nt | -10%
O=C(O)CC1Oc2ccc(Cl)cc2NC1=O (stereo not drawn) | nt | -3% | 11% | 5.2µM* | nt
O=C(NNC(=S)Nc1ccc(Br)cc1)c1ccccc1Br | -17% | 45% | 46% | 9.3µM* | -22%
Cc1ccccc1NC(=O)C1(NC(=O)c2cccc(N3C(=O)CSC3c3ccccc3)c2)CCCCC1 (stereo not drawn) | nt | -18% | 12µM* | ? | nt
CCN(CC)CCNC(=O)C1CCN(C(=O)c2cnn(-c3ccccc3)c2-n2cccc2)CC1 | 2% | nt | nt | nt | -8%
Cc1cccc(NC(=O)C(=O)NCC(c2cccnc2)N2CCOCC2)c1 (stereo not drawn) | -3% | nt | nt | nt | -7%
CCOC(=O)c1c(NC(=O)COc2ccccc2C#N)sc2c1CC(C)(C)NC2(C)C | ? | 12% | 12µM* | 5.2µM* | ?
CCCSc1nc(SCC(=O)NCc2ccccc2)c2c3c(sc2n1)COC(C)(CC)C3 (stereo not drawn) | nt | 4% | ? | 15µM* | nt
O=C(Nc1ccccc1C(=O)NCc1cccnc1)c1ccccc1Cl | -6% | -16% | -4% | ? | -12%
CC1=C(C(=O)Nc2ccc(C)cc2Cl)C2(CCCCC2)OC1=O | -12% | nt | nt | nt | -12%
Nc1nonc1-c1nc2ccccc2n1CC(=O)Nc1cccc(C(F)(F)F)c1 | -8% | nt | nt | nt | -12%
CO[C@H]1[C@H](NC(=O)c2ccsc2)c2ccccc2C12CCN(Cc1cccc3ncccc13)CC2 | -4% | nt | nt | nt | -13%
